# Screens deposited in PubChem BioAssay by several laboratories.
# An excerpt weighted towards active compounds, which were near 3.6% of everything screened.
# MazF activator: MazEF (E. coli) toxin RNase activation | FAM/BHQ RNA-DNA oligo cleavage fluorescence, 5 h | P0AE70 | activation, % at 20 µM | AID 504720 | 0.32% of 350,000 active; in the data active = activation above about 50%
# BoNT F protease: BoNT F light chain protease inhibition; Multiplex microsphere protease cleavage assay, flow cytometry; inhibition, % at 10 µM; 0.22% of 360,000 active; AID 588497; in the data active = inhibition above about 35%, passing the limit was not always enough; inconclusive = no clear call, values can overlap the other calls
# BoNT-A LC inh2: blocks Botulinum neurotoxin A light chain protease; multiplex microsphere protease substrate cleavage, flow cytometry; inhibition, % at 10 µM; 0.17% of 360,000 active; AID 588499
# Anthrax LF prot: blocks Bacillus anthracis lethal factor protease. multiplex microsphere protease cleavage assay, LF. P15917. 0.12% of 360,000 active. AID 588501. inhibition, % at 10 µM
# Autofluor counter: flagged as autofluorescent in microsphere protease counterscreen. compound autofluorescence counterscreen, microsphere flow cytometry; hits give high values. fluorescence intensity (concentration not given with the values). 3.1% of 360,000 active; in the data active = fluorescence intensity above about 16000; inconclusive = no clear call, values can overlap the other calls
# Numbers stand for hits; i = inactive; ? = inconclusive; nt = not tested or not shown; + = active, no number. Cut-off read from the data, not from the text of the source, unless noted: active = inhibition above about 30%; inconclusive = no clear call, values can overlap the other calls; inactive = below that.
SMILES,MazF activator,BoNT F protease,BoNT-A LC inh2,Anthrax LF prot,Autofluor counter
Cn1c(=O)c2[nH]c(-c3ccccc3)c(O)c2n(C)c1=O,+,i,i,i,i
CCN1C(=O)/C(=C2\SC(=S)N(c3c(C)n(C)n(-c4ccccc4)c3=O)C2=O)c2ccccc21,i,i,?,i,20899
CCC(C)NC(=O)C1CCN(S(=O)(=O)c2cccs2)CC1 (stereo not given),i,i,i,i,i
COc1ccc(-c2onc3ccc(C(=O)/C=C/N(C)C)cc23)cc1,i,45,i,i,i
COc1ccc(C(OC(=O)c2c(C)noc2C)C(=O)NC2CCCC2)cc1 (stereo not given),i,i,i,i,19678
C[C@@H](c1ccccc1)N1C[C@@H](COCc2ccccc2)Oc2cc(N3CCC[C@H]3C(N)=O)ccc2S1(=O)=O,nt,i,i,i,i
O=C(Nc1cccc(C(F)(F)F)c1)c1n[nH]c(Cn2cncn2)n1,i,i,?,?,?
COc1ccc(C2C(C(=O)c3ccccc3)N3c4ccccc4C=CC3C2[N+](=O)[O-])cc1 (stereo not given),63,?,?,?,i
CC1(c2ccc3ccccc3c2)NC(=O)N(CC(=O)Nc2ncccc2O)C1=O (stereo not given),i,i,i,i,i
CN(C(=O)c1cccc(S(=O)(=O)N2CCCC2)c1)C1CCCCC1,i,i,i,i,i
O=S(=O)(NC1CCCC1)c1ccccc1Cl,i,i,?,i,20825
COc1cccc(C(C)(O)c2nc(-c3ccc(F)c(Cl)c3)cs2)c1 (stereo not given),nt,i,i,i,i
COc1cc(NC(=O)C2CC(=O)NC3=C2C(=O)CCC3)c(OC)cc1Cl (stereo not given),i,i,i,i,23479
O=C(/C=C/c1cccs1)Nc1nc(-c2ccccc2)cs1,i,i,i,i,22955
COc1ccc(C(=O)N(CN2CCCC2=O)c2cc(C)on2)cc1OC,i,i,i,i,21141
FC(F)(F)c1nnc2c(Sc3ccccc3)nc3ccccc3n12,i,i,i,i,i
CCn1c(SCc2nnc(-c3ccccc3)o2)nnc1-c1ccc(S(=O)(=O)N2CCCC2)cc1,i,i,i,i,23063
Cc1ccc(S(=O)(=O)Nc2ccc(N3CCOCC3)nc2)cc1,i,i,i,i,i
CC(C)COC(=O)c1cc(-c2ccc(/C=N/n3cnnc3)o2)ccc1Cl,i,i,i,i,22229
CCN(CC)C(=O)c1ccc(NC(=O)c2cccc(F)c2)cc1,i,i,i,i,20909
CC1(C)CC(=O)C2=C(C1)c1c(ccc3ccccc13)NC2c1ccc(C(=O)O)cc1 (stereo not given),i,i,i,i,i
CCOC(=O)C1=C(Cc2ccc(F)cc2)C(=O)c2ccccc2C1=O,i,i,i,i,23756
COc1ccc(S(=O)(=O)NCc2ccccn2)cc1OC,i,?,i,i,i
O=c1ncn(-c2ccccc2F)c2ncccc12,i,i,i,i,21215
Cn1c(SCc2ccc(F)cc2)nnc1-c1ccccn1,i,i,i,i,23620
SMILES,MazF activator,BoNT F protease,BoNT-A LC inh2,Anthrax LF prot,Autofluor counter
O=C(NCc1ccco1)c1cc(-c2cccs2)nc2ccccc12,+,i,i,i,i
O=C(c1ccco1)N1CCCN(C(=O)c2ccco2)CC1,i,i,i,i,23373
O=C(Nc1ccc(F)c(Cl)c1)c1ccc2sc([C@H]3C[C@H](O)[C@@H](CO)O3)nc2c1,nt,i,i,i,i
CN(CC(=O)Nc1ccc(F)cc1)C(=O)Cn1cnc2ccc([N+](=O)[O-])cc2c1=O,i,i,i,i,i
C=C(C)Cn1c2ccc(NC(=O)NCCc3ccccc3)cc2c(=O)n1C,nt,i,i,i,i
CCC(=O)Nc1cc(C(=O)OCC(=O)c2ccccc2Cl)ccc1C,i,i,i,i,20188
CCCN1C(=O)/C(=C/c2ccc(N3CCCC3)c(C)c2)NC1=S,i,i,i,i,18761
COC(=O)c1c(NC(=O)c2nn(C)cc2Cl)sc2c1CCCC2,i,i,?,i,20893
Cc1ccc(S(=O)(=O)N2CCN(C(=O)COC(=O)CSc3cc(C)ccc3C)CC2)c(C)c1,i,i,i,i,i
CCOC(=O)C1CCN(Cc2ccc(OC)c(C)c2OC)CC1,i,i,i,i,16792
NC(N)=NS(=O)(=O)c1ccc(NC(=S)NC(=O)c2ccncc2)cc1,i,i,i,i,i
N#CCc1c(C#N)c(N)nc(N2CCN(Cc3ccc4c(c3)OCO4)CC2)c1C#N,i,i,i,i,19575
CC1CCc2cc(F)ccc2N1C(=O)CSc1nnc(-c2cccs2)n1C (stereo not given),i,i,?,i,23587
O=C(Nc1cccc2ccccc12)c1nn(C23CC4CC(CC(C4)C2)C3)cc1[N+](=O)[O-],i,i,i,i,24019
CC1(C)NC(=O)N(CC(O)CN2CCCCC2)C1=O (stereo not given),i,i,?,i,19639
Cc1cccc(OCCOC(=O)C2CCN(S(=O)(=O)c3cccs3)CC2)c1,i,i,i,i,i
COc1ccc2c(c1)c1nc3ccccc3nc1n2CCCN1C(=O)c2ccccc2C1=O,698,i,i,i,i
COc1cc(/C=C2/SC(=S)N(CCC(=O)Nc3cccnc3)C2=O)cc(OC)c1OC,i,i,i,i,i
CCCn1c(CCNC(=O)c2cccs2)nc2ccccc21,i,i,i,i,i
CC(=O)CSc1nnc(-c2cnccn2)n1-c1ccccc1,i,i,i,i,i
CCOC(=O)C1=C(C)OC(N)=C(C#N)C1c1cccs1 (stereo not given),i,i,i,i,i
COc1ccc(C(=O)OCC(=O)Nc2sccc2C(N)=O)cc1[N+](=O)[O-],i,nt,nt,nt,nt
CCCC(=O)NC(c1ccc(OC)c(OC)c1)c1c(O)ccc2ccccc12 (stereo not given),i,i,?,i,23446
O=C(Nc1ccccc1-c1nnc(SCc2ccccc2)o1)c1ccccc1,i,i,i,i,i
CCCCn1c(N)c(Sc2ccc(Cl)cc2)c(=O)[nH]c1=O,i,i,i,i,19647
SMILES,MazF activator,BoNT F protease,BoNT-A LC inh2,Anthrax LF prot,Autofluor counter
Cc1ccccc1NC(=O)OCc1cn(-c2ccc(Cl)cc2)nn1,i,i,i,i,22413
O=C1CC(CCC(=O)NC2CC2)c2ccccc2N1 (stereo not given),i,i,i,i,20432
N#Cc1c(NC(=O)/C=C/C(=O)O)sc2c1CCN(Cc1ccccc1)C2,i,i,i,i,i
O=C(CNC(=O)C12CC3CC(CC(C3)C1)C2)OCc1ccc(F)cc1Cl,i,i,i,i,i
CCc1cccc(CC)c1NC(=O)CN1CCc2cc(OC)c(OC)cc2C1,nt,i,i,i,i
C/C(N)=C(/C#N)C(=O)COC(=O)COc1ccc(Cl)cc1C,i,i,i,i,21745
CCN(CC)c1ccc2cc(C(N)=O)c(=O)oc2c1,i,i,i,i,i
O=C(CCN=C1NS(=O)(=O)c2ccccc21)OCc1nnc(-c2ccccc2)o1,i,i,i,i,i
COc1ccc(CCNC(=O)C2CCN(Cc3nc(-c4cccc(Cl)c4)oc3C)CC2)cc1OC,i,i,i,i,i
